Results with a measured potency or affinity are listed apart. Inconclusive results are not listed. A number with no mark means an inactive call.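 How the source made its calls: active means fluorescent signal drops by 40% or more, counted as a hit; inconclusive means no clear call, values can overlap the other calls; inactive means the rest, including any activity in the opposite direction.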
Assay: blockers of FN fibrillogenesis by fibroblasts – AH1F cells, Alexa488-FN fluorescence, cherry-picks, dose response (AID 1035475);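 further: AH1F fibroblasts incorporating labeled fibronectin into their extracellular matrix; 0% = neutral control wells and -100% = wells without labeled fibronectin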
Settings: Alexa488-fibronectin deposition fluorescence, overnight; series mostly up to 35 µM; activity change, negative = inhibition: at the top concentration

Point of comparison: `CO[C@H]1CN(C)C(=O)c2cc(NC(=O)Nc3ccc(Cl)c(Cl)c3)ccc2OC[C@@H](C)NC[C@H]1C`, “activity change, negative = inhibition” value 19.8%. Against it:
- COc1ccc(C)cc1N(CC(=O)Nc1cccc(N(C)S(C)(=O)=O)c1)S(C)(=O)=O — lower, -10.8%
- C[C@@H]1CN([C@@H](C)CO)C(=O)c2cccc(NC(=O)Nc3ccc(C(F)(F)F)cc3)c2O[C@H]1CN(C)C(=O)Nc1cccc2ccccc12 — lower, -29.2%
- CO[C@H]1CN(C)C(=O)c2cc(NC(C)=O)ccc2OC[C@@H](C)N(C(=O)CN2CCOCC2)C[C@H]1C — higher, 43.6%
- C[C@H](O)C#Cc1ccc2c(c1)O[C@@H](CN(C)C)[C@H](C)CN([C@H](C)CO)S2(=O)=O — higher, 26.9%
- Cc1ccc(C(O)c2ncc(-c3cccc4ccccc34)[nH]2)cc1F (stereo not drawn) — lower, -18.8%
- COc1ccc(-c2csc(CCn3nc(C)cc3C)n2)cc1OC — lower, -6.87%
- OC(CNC1CCCc2ccccc21)COc1c(Cl)cccc1Cl (stereo not drawn) — lower, -2.1%
- O=c1c2cc(N3CCOCC3)ccc2[nH]c(=S)n1Cc1ccc(Cl)cc1 — lower, -36.2%
- CN(C)C(=O)c1ccc(-c2ccc3c(c2)[C@@H]2[C@@H](CCN2C(=O)c2ccc(F)cc2)[C@H](CO)N3C)cc1 — higher, 38.9%
- C[C@H](CO)N1C[C@H](C)[C@H](CN(C)C(=O)c2cccc(F)c2)Oc2ncc(-c3ccccc3)cc2C1=O — higher, 25%
- C[C@H](O)C#Cc1ccc2c(c1)O[C@@H](CN(C)C)[C@H](C)CN([C@@H](C)CO)S2(=O)=O — higher, 32.9%
- C[C@@H]1CN([C@@H](C)CO)C(=O)c2cc(-c3ccccc3)cnc2O[C@H]1CN(C)Cc1ccccc1 — higher, 22.7%
